Assay results reported in PubChem BioAssay AID651599 (National Center for Advancing Translational Sciences (NCATS), 2012).
Records with an inconclusive call do not appear. Where a call stands in place of a potency, no number is given. Active and inactive are the calls of the source. Calls follow the shape of the dose curve; as a rule, active = well fitted inhibition curve with a large enough effect; inconclusive = small, poorly fitted or top-dose-only effect; inactive = no such curve, though single readings can be large or run the other way.

target: Tumor susceptibility gene 101 protein (Homo sapiens) (UniProt Q99816); experiment: qHTS Assay for Iinhibitors of HIV-1 Budding by Blocking the Interaction of PTAP/TSG101: Hit Validation in TR assay; details: Tsg101 binding domain + Texas Red-labeled PTAP peptide, fluorescence polarization, 20 min; series mostly up to 57.5 µM
Excerpt: Stages of the HIV-1 replication cycle, specifically virus assembly and release, provide underexploited targets for the development of novel antiviral inhibitors. The late stages of HIV-1 replication are mediated by the Gag precursor protein, Pr55Gag. Expression of Pr55Gag is both necessary and sufficient for the production of virus-like particles from Gag-expressing cells. The Gag protein hijacks key host proteins involved in endocytic machinery of the host cell to promote endosomal processing and viral budding. The budding process requires a direct interaction between a […] (PTAP) motif in the p6 domain of Gag and the cellular endosomal sorting protein known as Tsg101. In this way, the Gag PTAP motif promotes the host cells to recruit viral particles to the plasma membrane where the new viral particles are released, effectively turning the host cells into viral factories. A fluorescence anisotropy assay has been developed to quantitatively measure the PTAP-Tsg101 interaction which can be used to screen for inhibitors of this interaction.
This hit validation assay is similar to the primary assay but uses the Texas Red label instead of FITC.
NIH Molecular Libraries Probe Production Network [MLPCN]
NIH Chemical Genomics Center [NCGC]
PI Name: Dr. Eric Freed, NCI
Two uL of the Tsg101 binding domain in buffer (10 mM HEPES pH 7.5; 0.15 M NaCl, 0.01% Tween 20; 3 mM EDTA;0.1 mM TCEP) was dispensed into Greiner black MB 1536-well plates (final concentration 10 uM). Then, 23 nL of compounds or DMSO were delivered to each well using a pin tool. Finally, 2 uL of a TR-labeled peptide containing the PTAP motif (1) in the same buffer was dispensed (50 nM final concentration) and the binding was allowed to proceed for 20 min. at r.t. Fluorescent polarization was determined using TR excitation and polarized emission filters on a Perkin Elmer Viewlux.
Keywords: Tsg101, PTAP, Gag, HIV, fluorescent polarization, MLSMR, MLPCN, NIH Roadmap, qHTS, NCGC
Potency is read from the fitted curve at half-maximal effect.

Chain of Tumor susceptibility gene 101 protein (Homo sapiens) (Q99816 whole entry, looked up, the tested form may be a part): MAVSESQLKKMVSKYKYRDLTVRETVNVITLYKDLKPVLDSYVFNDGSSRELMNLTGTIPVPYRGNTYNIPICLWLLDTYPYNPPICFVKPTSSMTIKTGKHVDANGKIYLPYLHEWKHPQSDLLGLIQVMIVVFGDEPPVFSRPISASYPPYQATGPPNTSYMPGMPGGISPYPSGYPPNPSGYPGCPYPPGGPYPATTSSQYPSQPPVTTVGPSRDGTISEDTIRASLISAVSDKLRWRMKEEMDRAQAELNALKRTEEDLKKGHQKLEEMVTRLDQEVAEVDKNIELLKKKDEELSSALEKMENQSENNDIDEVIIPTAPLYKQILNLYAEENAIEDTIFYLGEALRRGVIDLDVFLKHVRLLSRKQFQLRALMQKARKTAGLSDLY

| SMILES | Potency |
| --- | --- |
| O=C(Cc1nc2ccccc2[nH]c1=O)c1ccccc1 | inactive |
| COC(=O)C[C@H]1c2cc(F)ccc2S(=O)(=O)N1c1ccccc1 | inactive |
| COc1cccc2c1C(=O)c1c(O)c3c(c(O)c1C2=O)C[C@](O)(C(C)=O)C[C@H]3O[C@@H]1C[C@@H](N)[C@@H](O)[C@@H](C)O1 | inactive |
| CC[C@@]1(C(=O)OC)N[C@H](CN(C)C(=O)c2ccc(C)cc2)[C@@H]2C(=O)N(Cc3ccccc3)C(=O)[C@@H]21 | inactive |
| O=c1c(/C=C(\O)c2ccc(F)cc2)nc2ccccc2n1-c1ccccc1 | inactive |
| COCC1CCN(Cc2c(C(=O)N3CCc4ccccc4C3)nc3ccc(Cl)cn23)C1 (stereo not given) | inactive |
| Cn1c(=O)cc2c3c(c(N4CCCCC4)ccc31)C(=O)c1ccccc1-2 | inactive |
| C=CCn1c(=O)[nH]c2nc3cc(N=CN(C)C)c(C)cc3nc2c1=O | 18.3 µM (active) |
| CN(C)c1ccc(/C=C2\SC(=O)N(CC(O)Cn3c4ccccc4c4ccccc43)C2=O)cc1 (stereo not given) | inactive |
| O=C(NC1CCCC1)c1cccc2c1C(=O)c1ccc(N3CCCCC3)cc1S2(=O)=O | inactive |
| CCSc1nnc(-c2sc3nnc(-c4ccccc4)c(-c4ccccc4)c3c2N)o1 | inactive |
| C/C(=N\NC(=O)CC#N)c1cc2ccc(O)cc2oc1=O | inactive |
| N#CC(C(=O)NC1CC1)c1nc2ccccc2nc1N1CCCC1 (stereo not given) | inactive |
| O=C(CCN1C(=O)/C(=C/c2ccco2)SC1=S)Nc1ccc(O)cc1C(=O)O | inactive |
| COC(=O)c1c(NC(=O)CC2Nc3cc(C)c(C)cc3NC2=O)sc(C)c1C (stereo not given) | 2.91 µM (active) |
| C(=N\NC1=Nc2cccc3cccc1c23)/c1ccccc1 | inactive |
| COC(=O)CN1C(=S)N(c2ccc(OC)cc2)C(=O)/C1=C/c1ccc(N2CCOCC2)cc1 | inactive |
| COC(=O)C[n+]1cccc2ccccc21 | inactive |
| Cc1cc2nc3c(=O)n(Cc4ccccc4)c(=O)[nH]c3nc2cc1N | inactive |
| CCN(CC)C1=CC2=CC(=C(C#N)C#N)CCC2CC1 (stereo not given) | inactive |

| SMILES | Potency |
| --- | --- |
| Cc1cc(=O)oc(C)c1C(=O)Nc1ccc2ncccc2c1 | inactive |
| O=[N+]([O-])c1cc(Cl)cc(/C=N/n2cnnc2)c1O | inactive |
| O=S(=O)([N-]c1nc2ccccc2nc1-[n+]1ccc(-c2ccncc2)cc1)c1ccccc1 | inactive |
| Cc1ccccc1C1CC(=O)Oc2cc(O)ccc21 (stereo not given) | inactive |
| CCCN1CCN(S(=O)(=O)c2cn(C)nc2C)CC1 | inactive |
| Cn1nc([N+](=O)[O-])c(C(C#N)c2nc3ccccc3n2C)c(Cl)c1=O (stereo not given) | inactive |
| COc1cccc2c1C(=O)c1c(O)c3c(c(O)c1C2=O)CC(O)(C(C)=O)CC3OC1CC(O)C(O)C(C)O1 (stereo not given) | inactive |
| c1ccc2[nH]c3cc4ncnc4cc3nc2c1 | inactive |
| CCNc1ccc2noc3c2c1C(=O)c1ccccc1-3 | inactive |
| CC1CCN(c2ccc3c(c2)S(=O)(=O)c2cccc(C(=O)NCc4cccc(F)c4)c2C3=O)CC1 | inactive |
| O=C(NCc1ccco1)c1cccc2c1C(=O)c1ccc(N3CCC(Cc4ccccc4)CC3)cc1S2(=O)=O | inactive |
| CCCCNc1c2c3c(cccc3n(C)c1=O)C(=O)c1ccccc1-2 | inactive |
| Cn1c(=O)c(N)c2c3c(c(Br)ccc31)C(=O)c1ccccc1-2 | 18.3 µM (active) |
| Oc1[nH]c2ccccc2c1N=Nc1ccccc1 | inactive |
| CCCCCCn1c(=O)[nH]c2nc3cc(N)c(C)cc3nc2c1=O | inactive |
| NC(=O)CSc1nc2c(sc3ccccc32)c(=O)n1CCCC(=O)NCC1CCCO1 (stereo not given) | inactive |
| O=C(NCc1cccc(C(F)(F)F)c1)c1cccc2c1C(=O)c1ccc(N3CCC(Cc4ccccc4)CC3)cc1S2(=O)=O | inactive |
| CCOC(=O)c1ccc(NC(=O)CSc2nc(-c3cccs3)cc(C(F)(F)F)c2C#N)cc1 | inactive |
| CCCCC(=O)NC1=NC(=O)C(C)(C)S1 | inactive |
| O=c1oc2cc(O)ccc2cc1-c1nc2c(s1)CCc1ccccc1-2 | inactive |
